This passage reports Euclidean distance results from the supplement of paper PMC10127200.

Each structure is given as a SMILES string. Structures can show the parent of a compound that is named as a salt.

Experiment in all cases: Euclidean distance of Cell Painting phenotypic profile (signed KS, 77 features) to DMSO centroid (dimensionless distance); 5 or 10 uM (library dependent); higher = stronger phenotypic change vs DMSO (phenoactivity)
Holding throughout (details): 48 h

For one assay, the system named is 786-O. Summed up: (§1)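 Phenoactivity is defined as the Euclidean distance from a compound profile to the median vehicle profile. Each profile comprised 77 Harmony features, scored as signed Kolmogorov-Smirnov statistics versus same-plate vehicle wells, then plate-position corrected, correlation-weighted and replicate-averaged at the top dose. Five cancer lines and one healthy fibroblast line were exposed to library compounds for 48 h at 10 or 5 uM (0.1% DMSO final).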

The test system of another assay is A549. In a few lines: as §1
A further assay deals with DU145. Summed up:
as §1

Another assay has as its system FB. Summed up: as §1
In another assay the test system is HEPG2. In a few lines:
as §1

The test system of a further assay is OVCAR4. In a few lines: as §1

Turning to `CCc1cc(Nc2nccc(-c3c(-c4ccc(OC)c(C(=O)Nc5c(F)cccc5F)c4)nc4ccccn34)n2)c(OC)cc1N1CCC(N2CCN(S(C)(=O)=O)CC2)CC1`, the Euclidean distance in the assay on 786-O stood at 1.24; in the assay with A549 it was 1.6; in the assay with DU145, 1.12; in the assay on FB, 0.954; in the assay with HEPG2 it was 1.11; with OVCAR4 it was 1.26.
As for `CNC(=O)Nc1ccc(-c2nc(N3CC4CCC(C3)O4)c3cnn(C4CCC5(CC4)OCCO5)c3n2)cc1`, the Euclidean distance in the assay with 786-O stood at 4.15; with A549, 3.37; in the assay with DU145, 2.25; with FB, 4.69; with HEPG2, 3.38; with OVCAR4, 4.35.
Turning to `OCC1=C[C@@H](O)[C@@H]2C=CO[C@@H](O[C@@H]3O[C@H](CO)[C@@H](O)[C@H](O)[C@H]3O)[C@H]12` [Aucubin], the Euclidean distance amounted to 0.893 with 786-O; 0.414 with A549; 2.53 with DU145; 0.949 with FB; 0.503 with HEPG2; 1.5 in the assay with OVCAR4.
As to `CC[C@H]1OC(=O)[C@H](C)[C@@H](O[C@H]2C[C@@](C)(OC)[C@@H](O)[C@H](C)O2)[C@H](C)[C@@H](O[C@@H]2O[C@H](C)C[C@H](N(C)C)[C@H]2O)[C@](C)(OC)C[C@@H](C)C(=O)[C@H](C)[C@@H](O)[C@]1(C)O` [Clarithromycin], the Euclidean distance with 786-O worked out at 0.952; with A549, 0.722; in the assay on DU145, 0.938; in the assay with FB, 0.905; in the assay with HEPG2, 0.629; in the assay with OVCAR4 it was 0.909.
Regarding `C=CCc1cccc(/C=N/NC(=O)CN2CCN(Cc3ccccc3)CC2)c1O`, the Euclidean distance in the assay with 786-O was 2.25; in the assay with A549, 2.14; in the assay on DU145 it was 1.28; in the assay on FB it was 1.79; in the assay on HEPG2, 2.31; with OVCAR4, 2.68.
For the compound `CC(N)C12CC3CC(CC(C3)C1)C2` (stereo not drawn) [Rimantadine Hydrochloride], the Euclidean distance in the assay on 786-O stood at 1.07; in the assay on A549, 0.924; in the assay with DU145, 0.781; in the assay on FB, 1.07; in the assay with HEPG2, 0.658; with OVCAR4, 1.17.
As for `COc1ccc([C@]2(C#N)CC[C@@H](C(=O)O)CC2)cc1OC1CCCC1` [Cilomilast], the Euclidean distance in the assay with 786-O is 1.31; in the assay with A549, 0.842; in the assay with DU145, 1.35; with FB, 1.14; in the assay with HEPG2, 1.3; in the assay with OVCAR4, 1.53.
For `CC1(C)Cc2c(sc(NC(=O)c3ccn[nH]3)c2C(N)=O)C(C)(C)O1`, the Euclidean distance in the assay with 786-O stood at 0.808; in the assay on A549, 0.814; in the assay on DU145, 1.54; with FB, 1.43; in the assay with HEPG2, 0.816; with OVCAR4 it was 1.06.
For the compound `CC(C(=O)O)c1cccc(Oc2ccccc2)c1` (stereo not drawn) [Fenoprofen Calcium], the Euclidean distance in the assay with 786-O was determined as 0.95; in the assay with A549, 0.634; in the assay with DU145, 0.599; with FB, 0.997; with HEPG2, 1.16; in the assay on OVCAR4 it was 1.97.
In the case of `COc1cc(N)c(Cl)cc1C(=O)NC1CCN(CCCOc2ccc(F)cc2)CC1OC` (stereo not drawn) [Cisapride hydrate], the Euclidean distance in the assay with 786-O was found to be 0.963; in the assay on A549, 1.16; in the assay with DU145, 0.853; in the assay on FB, 1.23; in the assay on HEPG2, 0.401; with OVCAR4, 1.05.
On to `Nc1cc(C(F)(F)F)c(-c2nc(N3CCOCC3)nc(N3CCOCC3)n2)cn1` [Bimiralisib (PQR309)], for which the Euclidean distance in the assay with 786-O was determined as 2.95; in the assay on A549, 2.83; in the assay with DU145 it was 1.83; in the assay on FB, 4.83; in the assay on HEPG2 it was 2.44; in the assay with OVCAR4, 2.86.
With `C/C(=C\c1ccc(C(=O)O)cc1)c1ccc2c(c1)C(C)(C)CCC2(C)C` [TTNPB (Arotinoid Acid)], the Euclidean distance in the assay with 786-O was found to be 0.687; in the assay on A549 it was 1.39; in the assay with DU145, 1.07; with FB, 2.49; in the assay with HEPG2, 1.61; in the assay on OVCAR4 it was 1.35.
As for `Cc1c(F)cc(C(=O)NC2CC2)cc1-c1ccc(C(=O)NCC(C)(C)C)cn1`, the Euclidean distance in the assay on 786-O stood at 1.17; with A549 it was 0.619; in the assay on DU145, 1.23; in the assay on FB, 0.572; with HEPG2, 0.761; with OVCAR4, 1.09.
Take `COc1cc2nccc(Oc3ccc(NC(=O)NC4CC4)c(Cl)c3)c2cc1C(N)=O` [lenvatinib Mesylate]: the Euclidean distance with 786-O is 1.2; in the assay on A549 it was 1.1; in the assay on DU145 it was 1.71; in the assay on FB it was 3.39; in the assay on HEPG2 it was 0.829; in the assay with OVCAR4, 2.16.
Take `COCCNCCc1cccc(Nc2ncc3c(n2)-c2ccccc2[C@H](c2ccccc2F)C3)c1` [Derazantinib(ARQ-087)]: the Euclidean distance worked out at 6.37 with 786-O; 4.25 with A549; 5.6 with DU145; 3.69 with FB; 4.56 in the assay on HEPG2; 4 with OVCAR4.
`CCOc1ccc2nc(S(N)(=O)=O)sc2c1` [Ethoxzolamide]: the Euclidean distance is 0.892 in the assay on 786-O; 0.718 in the assay on A549; 1.34 in the assay on DU145; 1.35 in the assay with FB; 1.09 in the assay on HEPG2; 0.937 with OVCAR4.
`C[C@H]1[C@H](NC(=O)/C(=N\OC(C)(C)C(=O)O)c2csc(N)n2)C(=O)N1S(=O)(=O)O` [Aztreonam]: the Euclidean distance came to 1.13 with 786-O; 0.951 in the assay on A549; 1.05 in the assay on DU145; 1.15 in the assay with FB; 0.888 in the assay on HEPG2; 1.53 in the assay on OVCAR4.
On to `CC(C(=O)O)c1cccc(Oc2ccccc2)c1` (stereo not drawn) [Fenoprofen calcium hydrate], for which the Euclidean distance in the assay on 786-O came out at 1.27; with A549, 0.707; in the assay on DU145 it was 0.898; with FB, 0.869; in the assay with HEPG2, 0.486; in the assay on OVCAR4, 1.2.
Take `Cc1cc(NS(=O)(=O)c2ccc(N)cc2)no1` [Sulfamethoxazole]: the Euclidean distance in the assay with 786-O was determined as 1.58; with A549 it was 0.797; with DU145 it was 0.847; with FB it was 1.02; in the assay with HEPG2, 0.562; in the assay with OVCAR4 it was 0.86.
Turning to `Oc1c2ccccc2c2c3c(cccc13)N=N2`, the Euclidean distance came out at 1.18 in the assay on 786-O; 1.08 in the assay with A549; 0.792 in the assay with DU145; 0.94 with FB; 1.13 with HEPG2; 0.655 in the assay on OVCAR4.
In the case of `COc1cc2c(cc1OC)[C@H]1C[C@@H](OC(=O)[C@@H](N)C(C)C)[C@H](CC(C)C)CN1CC2` [Valbenazine tosylate], the Euclidean distance came to 0.826 with 786-O; 0.503 in the assay on A549; 1.01 in the assay on DU145; 0.778 in the assay on FB; 0.752 with HEPG2; 1.05 in the assay on OVCAR4.
`CC(C)N(CC[C@H](c1ccccc1)c1cc(CO)ccc1O)C(C)C`: the Euclidean distance stood at 1.1 with 786-O; 0.675 in the assay with A549; 0.538 with DU145; 0.842 with FB; 1.02 in the assay on HEPG2; 1.05 in the assay on OVCAR4.
With `Nc1ccc(S(=O)(=O)Nc2ccc(Cl)nn2)cc1` [Sulfachloropyridazine], the Euclidean distance in the assay on 786-O turned out to be 1.32; with A549, 1.01; with DU145 it was 0.856; in the assay on FB it was 0.835; with HEPG2, 0.669; in the assay on OVCAR4, 1.25.
